Most compounds without a hit are left out; they make up all but 21% or so of the library.
Pf growth 48h: inhibits P. falciparum growth in the first generation, 48 h | Potency, µM (doses to about 28.7 µM), actives largely listed as inhibitors | P. falciparum luciferase growth in erythrocytes, 48 h | 5.9% of 310,000 active
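Cell-based growth assay: transgenic P. falciparum expressing firefly luciferase, cultured in red cells within RPMI 1640 containing 0.5% w/v Albumax, 24 mM bicarbonate and gentamycin. A drop in luciferase activity indicates inhibition.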
Sm TGR block: inhibitors of Schistosoma mansoni thioredoxin glutathione reductase | purified TGR, DTNB reduction, TNB absorbance 405 nm | Potency, µM (series often up to 114 µM), usual class: inhibitors | 3% of 360,000 active | AID 485364; also: nearly all actives have a fitted effect of over 60% in size
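Kinetic colorimetric format: TGR-catalysed, NADPH-driven DTNB reduction monitored via TNB absorbance. Enzyme dispensed at 20 nM; compound exposure 15 min at room temperature before reaction start.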
Shiga inhibitor: Shiga toxin inhibition | Vero cells, Shiga toxin protein synthesis inhibition reporter | inhibition, % at 38.7 µM | 9.2% of 290,000 active | AID 2315; in the data active = inhibition mostly above about 28%, no sharp cut-off; inactive = mostly below about 43%
CHX counter: affects cycloheximide protein synthesis inhibition readout, counter-screen. cell reporter, cycloheximide protein synthesis inhibition counterscreen. max response, %. 12% of 300,000 active; in the data active = max response mostly above about 13%, no sharp cut-off; inactive = mostly below about 14%; also: read at 38.3 µM for the half of the compounds with a filed dose
NS1 function inh: influenza NS1 inhibition. 0.4% of 270,000 active. Potency, µM (top dose mostly 46.1 µM); calls by dose curve; also: actives are rising curves; nearly all actives have a fitted effect of over 50% in size
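Recovery from NS1-induced slow growth read by OD600 in budding yeast switched to galactose assay medium (pH 6.0, -URA) at 1:100 dilution. Compound 23 nl per well; the matching strain lacking NS1 serves as control.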
Pf growth 96h: inhibits malaria parasite growth, 96 h. 6.9% of 320,000 active. P. falciparum luciferase reporter growth, 96 h. Potency, µM (series often up to 28.7 µM), hits mostly inhibitors. AID 504834
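P. falciparum expressing integrated firefly luciferase grown in erythrocytes (2% hematocrit, 0.05% parasitemia final) with compounds for 96 hours at 37 C, 5% CO2. Growth inhibition read as loss of luminescence after adding luciferase detection reagent.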
Each line names hits and unclear results; the compound was inactive in the other large screens. Unless noted, calls follow the shape of the dose curve; as a rule, active = well fitted curve in the direction sought with a large enough effect; inconclusive = small, poorly fitted or top-dose-only effect, or another doubt; inactive = no such curve, though single readings can be large; an effect the other way counts as inactive or inconclusive.

Cc1c(NC(=O)c2ccccc2N)cccc1C(=O)O	Shiga inhibitor 46.0, CHX counter 24.7, Pf growth 96h inconclusive
CCNc1ccc(Br)cc(C(=O)/C=C/c2ccc3c(c2)OCO3)c1=O	Sm TGR block inconclusive, Pf growth 96h inconclusive
CC(C)(C)n1cnc2cc(NC(=O)c3ccc(Cl)cc3)ccc21	Shiga inhibitor 92, CHX counter 33
CNC(=O)c1cc(C(=O)c2ccccc2Br)c[nH]1	none
CN(CCc1ccccn1)C(=O)CC1C(=O)NCCN1Cc1cccc(F)c1 (stereo unspecified)	Sm TGR block inconclusive
Cc1ccc(-n2ncc3c(NCc4ccccn4)ncnc32)c(C)c1	Pf growth 48h inconclusive, Pf growth 96h inconclusive
Cc1ccc(CNC(=O)Nc2ccc(C)cc2)cc1	CHX counter 22
Cc1ccccc1-n1ncc2c(SCC(=O)N3c4ccccc4CC3C)ncnc21 (stereo unspecified)	Pf growth 48h inconclusive, Pf growth 96h inconclusive
CCOC(=O)c1cnc(COc2ccc(OC)cc2)[nH]c1=O	none
COC(=O)c1ccc(C(=O)OC)c(NC(=S)N2CCCC2)c1	Pf growth 96h inconclusive
COc1ccc(/C=C2\SC(=S)N(CCC(=O)Nc3cccc(O)c3)C2=O)cc1OC	Pf growth 96h inconclusive
CC1=NCCN1CCNC(=O)Nc1ccc(F)cc1	Pf growth 96h 0.41µM
CC1(C)Cc2c(C#N)c(OCC(=O)c3ccc(Cl)cc3)nc(-c3ccoc3)c2CO1	Sm TGR block 40µM, Pf growth 96h inconclusive
Cc1c(-c2nc(-c3ccc4c(c3)OCO4)no2)nnn1-c1ccc(C(C)C)cc1	none (no result: Pf growth 48h, Shiga inhibitor, CHX counter, NS1 function inh, Pf growth 96h)
COc1cc(CN2CCC(CO)(CCOc3ccccc3)CC2)cc(OC)c1OC	Pf growth 48h 5.9µM
Cc1cc(Cn2ccnc2)c(C)cc1Cn1ccnc1	Pf growth 48h 13µM, Pf growth 96h inconclusive
NNC(=O)c1cc2ccccc2[nH]1	Pf growth 48h inconclusive, Pf growth 96h inconclusive (no result: NS1 function inh)
O=C(COc1ccc(F)c(Cl)c1)N1CCCCCCC1	none
O=C(NCc1ccccc1Cl)c1ccc(-n2cnc3cccnc32)cc1	none (no result: Pf growth 48h, Shiga inhibitor, CHX counter, NS1 function inh, Pf growth 96h)
Cc1ccc(F)cc1NC(=S)NCCc1ccccc1	none
O=C(Nc1nc2ccccc2s1)NC1CCCCC1	Shiga inhibitor 125, CHX counter 40, Pf growth 96h inconclusive
c1ccc(-c2nc(-c3cccnc3)n[nH]2)cc1	CHX counter 31.4
COc1ccccc1N(C(=O)c1snc(C(N)=O)c1N)C(C(=O)NC1CCCCC1)c1cccc(OC)c1OC (stereo unspecified)	Pf growth 48h 8.28µM
CC(C)c1ccc(N=c2c([N+](=O)[O-])nn(-c3ccc4c(c3)OCCO4)n2O)cc1	Pf growth 48h 10µM, Sm TGR block 13µM, CHX counter 14, Pf growth 96h inconclusive
CC1=C(C)CC(C(=O)NCCc2ccc(F)cc2)C(C(=O)O)C1 (stereo unspecified)	none
Cc1ccccc1C(=O)NC(=S)Nc1ncccn1	CHX counter 18, Pf growth 96h inconclusive
Cc1ccc2sc(NNC(=O)c3cc(-c4cccs4)nc4ccccc34)nc2c1C	Pf growth 48h inconclusive, Pf growth 96h 10µM
O=C(c1ccco1)N1CCN(C(c2ccccc2Cl)c2nnnn2Cc2ccco2)CC1 (stereo unspecified)	Pf growth 48h inconclusive, Sm TGR block inconclusive (no result: Pf growth 96h)
COc1ccccc1N1CCN(CC(O)COCCOc2ccc(Br)cc2)CC1 (stereo unspecified)	Pf growth 96h 13µM
O=c1oc(/C=C/c2ccc([N+](=O)[O-])s2)nc2ccccc12	Pf growth 48h inconclusive, CHX counter 11.7, Pf growth 96h 0.0828µM
Cc1ccc(O)c(C2=Nc3ccccc3C2(C)C)c1	Shiga inhibitor 89, CHX counter 49
Cc1ccccc1C(=O)Nc1nnc(S(=O)(=O)N(C)Cc2ccc(Cl)cc2)s1	none (no result: Pf growth 48h, Shiga inhibitor, CHX counter, NS1 function inh, Pf growth 96h)
CC(C)(C)c1ccc(C(=O)NNC(=S)NC(=O)c2cccnc2)cc1	Pf growth 48h 13.1µM, Shiga inhibitor 52.8, CHX counter 23.8, Pf growth 96h inconclusive
O=C(NCc1ccccc1)C1=C[C@@H](c2coc3ccccc3c2=O)C[C@@H](OCc2ccc(CO)cc2)O1	Pf growth 48h inconclusive, Pf growth 96h 4.1µM
CSc1ccccc1NC(=O)c1ccc(N2CC3CC(C2)c2cccc(=O)n2C3)c(NC(=O)c2ccncc2)c1 (stereo unspecified)	Pf growth 48h 9.3µM, Pf growth 96h inconclusive
O=C(CSc1cc(Cl)ccc1Cl)NCC1CCCO1 (stereo unspecified)	Pf growth 96h 10µM
O=C(CCCN1C(=O)/C(=C/c2cccs2)SC1=S)NNC(=O)c1ccccc1O	Pf growth 96h 3.3µM
COc1ccc(C(=O)CCc2ccccc2)cc1	Shiga inhibitor 117, CHX counter 43, Pf growth 96h inconclusive (no result: Pf growth 48h)
CCc1ccc(Sc2cc(C(=O)NCc3cccc(OC)c3)c3ccccc3n2)cc1	none (no result: Pf growth 48h, Shiga inhibitor, CHX counter, NS1 function inh, Pf growth 96h)
O=C(O)C12CC3CC(C1)CC(n1ncc(NCc4ccco4)c(Cl)c1=O)(C3)C2	Pf growth 48h inconclusive, Sm TGR block 2.82µM
O=C(CSc1ccsc1[N+](=O)[O-])NC1CCCC1	Sm TGR block inconclusive, Pf growth 96h inconclusive (no result: NS1 function inh)
COC(=O)Nc1cc(C(=O)c2ccc(Cl)cc2Cl)c[nH]1	Sm TGR block inconclusive
Cc1noc(C)c1COc1cccc(C(=O)Nc2ccccc2)c1	Pf growth 48h inconclusive, Pf growth 96h inconclusive (no result: Shiga inhibitor, CHX counter, NS1 function inh)
COc1ccc(-c2noc(CN(C)Cc3ccccc3)n2)c(OC)c1OC	CHX counter 15, Pf growth 96h 3.7µM
Cc1ccc(-c2[nH]c(-c3ccc(C(=O)O)cc3)nc2-c2ccccc2)cc1	Pf growth 96h 10.4µM
Cc1ccc(C(C)(O)CS(=O)(=O)Cc2ccccc2Cl)cc1 (stereo unspecified)	Sm TGR block 50.1µM
c1ccc(C2=Nn3c(Cn4nnc5ccccc54)nnc3SC2)cc1	none
O=C(O)c1ccc(Nc2ncc([N+](=O)[O-])cc2[N+](=O)[O-])cc1	none
CCC(C)N(C)Cc1cccc(C2(O)CCN(S(=O)(=O)c3ccc(F)c(C)c3)CC2)c1 (stereo unspecified)	Pf growth 48h 13µM, Pf growth 96h inconclusive
Cc1c(C)n(CCc2ccccc2)c2ncnc(NCCO)c12	Shiga inhibitor 67.9, CHX counter 52.3
Cc1nc(SCC(=O)N2CCc3ccccc32)n[nH]1	CHX counter 33, Pf growth 96h inconclusive
COc1ccc(OC)c(N/C(=N/c2nc(C)cc(C)n2)NC(C)=O)c1	none
Cc1ccnc(NC(=O)c2cccc(NC(=O)CC3SC(N4CCCCC4)=NC3=O)c2)c1 (stereo unspecified)	Pf growth 48h inconclusive, Pf growth 96h 8.3µM (no result: Shiga inhibitor, CHX counter, NS1 function inh)
O=C1C(=O)N(CCN2CCOCC2)C(c2ccncc2)/C1=C(/O)c1ccc2c(c1)OCO2 (stereo unspecified)	Sm TGR block inconclusive, Pf growth 96h 8.3µM
O=C(Nc1ccccc1)c1ccc(S(=O)(=O)Nc2cccc(O)c2)cc1	none
Fc1ccccc1NC(=S)N1CCC(c2ccccc2)C1 (stereo unspecified)	Shiga inhibitor 164, CHX counter 62 (no result: NS1 function inh)
Cc1cc(Cl)ccc1NC(=O)C1CCN(S(=O)(=O)c2ccc3[nH]c(=O)ccc3c2)CC1	none (no result: Pf growth 48h, Shiga inhibitor, CHX counter, NS1 function inh, Pf growth 96h)
O=C(NOCc1ccccc1)c1ccc([N+](=O)[O-])cc1	none (no result: Shiga inhibitor, CHX counter, NS1 function inh)
CCN(CC)C(=O)c1sc2nc(-c3cccs3)cc(-c3cccs3)c2c1N	Pf growth 48h 4.15µM, Sm TGR block 89.1µM, Pf growth 96h inconclusive
CCOC(=O)c1c(C)oc2nc(C)nc(NCC3CCN(Cc4ccc(C)cc4)CC3)c12	none (no result: Pf growth 48h, Shiga inhibitor, CHX counter, NS1 function inh, Pf growth 96h)
O=C(NCCCCc1ccccc1)c1ccc(Br)o1	CHX counter 18
